Experimental data from PubChem BioAssay (NCATS).
Records with an inconclusive call do not appear. Activity calls are given as the source filed them. Calls follow the shape of the dose curve; as a rule, active = well fitted curve in the direction sought with a large enough effect; inconclusive = small, poorly fitted or top-dose-only effect, or another doubt; inactive = no such curve, though single readings can be large; an effect the other way counts as inactive or inconclusive.

Legend:
[1] = MultiTox-Fluor Cytotoxicity Assay - LYMP1-001 - Dead Cells (AID 946)
Procedure, shortened: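 LYMP1-001 lymphoblastoid cells (2500/well) treated 16 h at 37 C. Dead-cell protease cleavage of bis-AAF-R110 read at Ex/Em 485/520. Normalized to DMSO and 15 uM tetraoctylammonium bromide; AC50 from Hill fits.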

[2] = MultiTox-Fluor Cytotoxicity Assay - LYMP1-001 - Live Cells (AID 947)
[3] = Cell Viability - LYMP1-002 - Assay at 16 hr (AID 948)
Procedure, shortened: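 Seed 2500 LYMP1-002 cells per well in complete medium and hold 5 hr at 37 C. Add compound across a concentration series and incubate 16 hr at 37 C. Add CellTiter-Glo, wait 30 min at room temperature, read luminescence.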

[4] = MultiTox-Fluor Cytotoxicity Assay - LYMP1-002 - Dead Cells (AID 960); also: nearly all actives have a fitted effect of over 60% in size
Procedure, shortened: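 Concentration-dependent increases in membrane-leaked protease activity are quantified in LYMP1-002 cells after 16 hr treatment; values are normalized against DMSO and tetraoctylammonium bromide (15 uM) controls and AC50 derived by Hill modeling.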

[5] = MultiTox-Fluor Cytotoxicity Assay - LYMP1-003 - Dead Cells (AID 961); also: nearly all actives have a fitted effect of over 70% in size
Procedure, shortened: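 LYMP1-003 human lymphoblastoid cells (2500/well) exposed to compound 16 h at 37 C in complete medium; dead-cell protease read with bis-AAF-R110 fluorescence (Ex/Em 485/520) after 60 min at room temperature. Normalized to DMSO and 15 uM tetraoctylammonium bromide; AC50 from Hill fit.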

[6] = MultiTox-Fluor Cytotoxicity Assay - LYMP1-003 - Live Cells (AID 962);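 also: cytotoxic hits lower the live-cell protease signal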
Procedure, shortened: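 Human lymphoblastoid line LYMP1-003 in complete culture medium, treated 16 hr with titrated compounds. Viable cells quantified via cell-permeant GF-AFC substrate fluorescence; AC50 derived by Hill fitting.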

[7] = Cell Viability - LYMP1-003 - Assay at 24 hr (AID 963)
Procedure, shortened: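 The lymphoblastoid line was treated with titrated compounds for 24 hours, and viable cell number estimated from luciferase-based ATP luminescence.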

[8] = Cell Viability - LYMP1-003 - Assay at 40 hr (AID 964); also: series mostly up to about 92 µM; nearly all actives have a fitted effect of over 60% in size
Procedure, shortened: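 Acute toxicity is scored as a concentration-dependent loss of intracellular ATP in LYMP1-003 cells (2500/well, complete medium) after 40 hr at 37 C, measured by CellTiter-Glo luminescence; AC50 values derive from standard Hill modelling.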

[9] = Cell Viability - LYMP2-003 (AID 965);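 also: cells exposed to compounds for 24 h before reading; nearly all actives have a fitted effect of over 50% in size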
Procedure, shortened: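 Seed 2500 lymphoblastoid cells/well; incubate 5 hr, 37 C; add compounds; incubate 24 hr, 37 C; add CellTiter-Glo, 30 min RT; read luminescence. AC50 from Hill fit.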

[10] = Cell Viability - LYMP2-004 (AID 966); also: nearly all actives have a fitted effect of over 65% in size
Procedure, shortened: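 Viable-cell number estimated from ATP luminescence (CellTiter-Glo) in 2500 human lymphoblastoid cells/well after 24 hr at 37 C with compound. AC50 fitted to the standard Hill equation.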

[11] = Cell Viability - LYMP2-009 (AID 968);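 also: series mostly up to about 92 µM; cells exposed to compound for 24 h at 37 °C; nearly all actives have a fitted effect of over 55% in size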
[12] = Cell Viability - LYMP2-011 (AID 969); also: nearly all actives have a fitted effect of over 60% in size
Procedure, shortened: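 Cells seeded at 2500 per well rest 5 hr before compound addition, then incubate 24 hr at 37 C. CellTiter-Glo reagent is added for 30 min at room temperature before luminescence detection.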

[13] = Cell Viability - LYMP2-013 (AID 970);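 also: series mostly up to about 92 µM; cells exposed to compound for 24 h at 37 °C; nearly all actives have a fitted effect of over 55% in size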
Procedure, shortened: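 In complete culture medium, human lymphoblastoid cells were dosed for 24 hr at 37 C, with tetraoctylammonium bromide (6.4pM to 92 uM) as positive control. Viability reflects luciferase-based ATP signal; AC50 derived from concentration-response curves.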

[14] = Cell Viability - LYMP2-015 (AID 971); also: nearly all actives have a fitted effect of over 55% in size
Procedure, shortened: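 AC50 values reflect Hill-model fits of ATP-based luminescence (CellTiter-Glo) from a human lymphoblastoid line, 2500 cells/well, treated 24 hr at 37 C.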

[15] = Cell Viability - LYMP2-017 (AID 972);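 also: series mostly up to about 92 µM; cells exposed to compound for 24 hours at 37 °C; nearly all actives have a fitted effect of over 55% in size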
Procedure, shortened: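 In this qHTS format, lymphoblastoid cells in complete medium receive test compound for a day at 37 C before ATP content is quantified by luciferase luminescence. Reported AC50 figures come from standard Hill-equation curve fitting.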

[16] = Cell Viability - LYMP2-019 (AID 973)
Procedure, shortened: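 AC50 values come from Hill-equation modelling of qHTS concentration-response curves, where viability is measured as luciferase-based ATP luminescence in the lymphoblastoid line after 24 hr compound exposure in complete culture medium.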

[17] = Cell Viability - LYMP2-023 (AID 975)
Procedure, shortened: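 In this qHTS, ATP-based luciferase luminescence (CellTiter-Glo) is quantified in human lymphoblastoid cells after 24 hr compound treatment at 37 C; tetraoctylammonium bromide serves as positive control. Concentration-response curves are Hill-fitted to give AC50.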

[18] = Cell Viability - LYMP2-005 (AID 967);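 also: series mostly up to about 92 µM; cells exposed to compound for 24 h at 37 °C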
Procedure, shortened: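 Acute cytotoxicity is scored as a concentration-dependent drop in intracellular ATP in human lymphoblastoid LYMP2-005 cells after 24 h compound treatment. ATP is quantified by luciferase luminescence, and AC50 is derived by Hill-equation modelling.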

[19] = Cell Viability - LYMP2-021 (AID 974)
Procedure, shortened: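 In qHTS format, compounds are tested against 2500 lymphoblastoid cells per well for 24 h; viable cell number is inferred from ATP-driven luciferase light, and Hill-equation fitting yields AC50 values.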

[20] = MultiTox-Fluor Cytotoxicity Assay - LYMP1-002 - Live Cells (AID 955)
Procedure, shortened: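 In this qHTS viability format, lymphoblastoid cells (LYMP1-002, human) received compound for 16 hr at 37 C. Fluorogenic GF-AFC cleavage by viable cells was detected at 405/510 nm after 1 h at room temperature.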

Measured: Potency

O=[N+]([O-])c1ccc2nc[nH]c2c1
not listed: [18] | [19] | [20]
inactive: all other assays above

O=Cc1ccc(Cl)cc1
not listed: [20]
inactive: all other assays above

COC(=O)c1ccccc1
not listed: [4] | [9] | [10]
inactive: all other assays above

O=C(O)CCSSCCC(=O)O
not listed: [5] | [6] | [10] | [19] | [20]
inactive: all other assays above

Cc1ccc(Cl)cc1
not listed: [16] | [20]
inactive: all other assays above

O=[N+]([O-])c1c(Cl)cc(Cl)cc1Cl
not listed: [11] | [13] | [16] | [20]
inactive: all other assays above

Cc1cccc(Br)c1
not listed: [4] | [20]
inactive: all other assays above

CCCCC(C=O)CC (stereo not drawn)
not listed: [18] | [20]
inactive: all other assays above

CCCCC(CC)COC(=O)CCCCC(=O)OCC(CC)CCCC (stereo not drawn)
not listed: [2] | [13]
inactive: all other assays above

CC(=O)OCCC(C)C
not listed: [3] | [9] | [13] | [18]
inactive: all other assays above

Clc1ccc(Cl)c(Cl)c1Cl
not listed: [3] | [13] | [16] | [20]
inactive: all other assays above

O=C(O)c1ccc(Cl)cc1Cl
not listed: [2]
inactive: all other assays above

O=C(O)CNC(=O)c1ccc(CO)o1
not listed: [2]
inactive: all other assays above

OC1CCCC1
not listed: [3] | [4] | [9] | [18]
inactive: all other assays above

Cc1ccc2ccccc2c1[N+](=O)[O-]
not listed: [2] | [19]
inactive: all other assays above

C=C(C)C(=O)OCC(C)C
not listed: [2]
inactive: all other assays above

CSCCC=O
not listed: [3] | [18] | [19]
inactive: all other assays above

Nc1nc2ccccc2[nH]1
not listed: [3] | [13] | [18] | [19]
inactive: all other assays above

CCNS(=O)(=O)c1ccc(C)cc1
not listed: [3] | [20]
inactive: all other assays above

CCCCC(=O)N(C)C
not listed: [2] | [18]
inactive: all other assays above

C/C(C=O)=C/c1ccccc1
not listed: [3] | [11] | [14]
inactive: all other assays above

C=C(C)C(=O)OCCCCCC
not listed: [2] | [19]
inactive: all other assays above

Cc1ccc(C)o1
not listed: [3] | [11]
inactive: all other assays above

CC/C=C1/OC(=O)c2ccccc21
not listed: [3] | [19] | [20]
inactive: all other assays above

CCOc1ccccc1N
not listed: [3] | [5] | [16]
inactive: all other assays above

COc1ccc(OC)cc1
not listed: [2] | [14] | [16]
inactive: all other assays above

Cc1ccc(C(C)(C)C)cc1
not listed: [2] | [16]
inactive: all other assays above

C=CCOC(=O)COCCC(C)C
not listed: [3] | [13]
inactive: all other assays above

C=C(C)C(N)=O
not listed: [2]
inactive: all other assays above

ClCCl
not listed: [2] | [11] | [19]
inactive: all other assays above

CC(C)(C)c1ccc(OCC2CO2)cc1 (stereo not drawn)
not listed: [2] | [19]
inactive: all other assays above

C=CCn1c(=O)n(CC=C)c(=O)n(CC=C)c1=O
not listed: [3] | [20]
inactive: all other assays above

Cc1cccc(C)c1
not listed: [2] | [14]
inactive: all other assays above

CC(=O)c1cc(C)oc1C
not listed: [3] | [6] | [11] | [18]
inactive: all other assays above

CC=C(Cl)Cl
not listed: [3] | [9] | [11]
inactive: all other assays above

Nc1ccc([N+](=O)[O-])c(N)c1
not listed: [3] | [20]
inactive: all other assays above

Cc1ccc2c(c1[N+](=O)[O-])C(=O)c1ccccc1C2=O
not listed: [2]
inactive: all other assays above

Oc1cccc(Nc2ccccc2)c1
not listed: [2] | [16] | [18]
inactive: all other assays above

C1COC1
not listed: [3] | [13]
inactive: all other assays above

O=c1[nH][nH]c(=O)c2cc([N+](=O)[O-])ccc12
not listed: [2] | [19]
inactive: all other assays above

Nc1cc(S(=O)(=O)O)ccc1O
not listed: [2]
inactive: all other assays above

CN(C)CCCCl
not listed: [2] | [11] | [14]
inactive: all other assays above

O=C(O)c1ccc(C(=O)O)cc1
not listed: [3] | [9] | [18] | [19]
inactive: all other assays above

CC(N)CN (stereo not drawn)
not listed: [2]
inactive: all other assays above

O=C(O)c1ccccc1C(=O)O
not listed: [3] | [13]
inactive: all other assays above

CCNc1ccccc1
not listed: [2] | [11] | [14]
inactive: all other assays above

CC(=O)OC(C)=O
not listed: [2] | [18] | [19]
inactive: all other assays above

Nc1ccc(Cl)cc1[N+](=O)[O-]
not listed: [3] | [14] | [19]
inactive: all other assays above

C=CC(=O)NC(C)C
not listed: [2] | [3]
inactive: all other assays above

O=C1OC(=O)c2c(Br)c(Br)c(Br)c(Br)c21
not listed: [2] | [14] | [18]
inactive: all other assays above

Nc1cc(Cl)c(N)c(Cl)c1
not listed: [2] | [4]
inactive: all other assays above

CCOc1cccc(N)c1
not listed: [1]
inactive: all other assays above
